# mIDH1 inhibitor: blocks human mutant IDH1 R132H enzyme; O75874; IDH1-R132H enzyme, NADPH consumption, diaphorase/resazurin fluorescence; Potency, µM (highest dose often 76.6 µM), for the others: top-dose activity change, negative = inhibition, actives largely listed as inhibitors; 390,000 compounds, 0.093% hits; AID 602179; also: % is scaled to controls: 0 for no effect and ±100 for the full control effect; nearly all actives have a fitted effect of over 65% in size
# Target sequence (O75874 whole entry R132H, stated change not applied): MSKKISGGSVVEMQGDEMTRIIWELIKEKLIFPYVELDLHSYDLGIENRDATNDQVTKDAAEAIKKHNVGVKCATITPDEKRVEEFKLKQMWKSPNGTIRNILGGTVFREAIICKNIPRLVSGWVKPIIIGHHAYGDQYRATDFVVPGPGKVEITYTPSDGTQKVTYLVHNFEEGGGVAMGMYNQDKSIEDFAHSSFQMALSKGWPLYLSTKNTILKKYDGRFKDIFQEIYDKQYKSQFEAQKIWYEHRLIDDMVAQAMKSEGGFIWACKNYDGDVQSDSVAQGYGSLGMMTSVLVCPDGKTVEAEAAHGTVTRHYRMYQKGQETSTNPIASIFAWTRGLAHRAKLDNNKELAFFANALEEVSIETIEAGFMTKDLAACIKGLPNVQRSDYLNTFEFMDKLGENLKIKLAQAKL
#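 IDH1-R132H (0.5 ug/mL dispensed) in pH 7.5 Tris buffer was preincubated 30 min with compound, then given a substrate mix of 0.016 mM NADPH and 2 mM alpha-KG for 80 min at room temperature; remaining NADPH was read by diaphorase/resazurin fluorescence.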
# rTrxR1 inhibitor: blocks rat thioredoxin reductase 1; O89049; recombinant rTrxR1, NADPH fluorescence consumption, selenite substrate; Potency, µM (titrated, usually from 114 µM), inactives show top-dose activity change, negative = inhibition, actives largely listed as inhibitors; 390,000 compounds, 1% hits; AID 588453; also: % is scaled to controls: 0 for no effect and ±100 for the full control effect; nearly all actives have a fitted effect of over 65% in size
#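 Rat TrxR1 (90 nM in the dispensed reagent) was pre-reduced with 400 uM NADPH for 5 min at room temperature, then incubated with compound for 15 min. After 400 uM selenite was added, NADPH fluorescence (Ex 340/Em 450 nm) was followed for 8 min.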
# Apoferritin bind: binds horse apoferritin like a general anesthetic; Potency, µM (series often up to 77.5 µM), without a hit: at the top dose activity change, negative = displacement, actives largely listed as inhibitors; apoferritin/1-aminoanthracene competitive binding, fluorescence; 350,000 compounds, 0.074% hits; also: % is scaled to controls: 0 for no effect and ±100 for the full control effect; nearly all actives have a fitted effect of over 20% in size
# Target sequence (P02791 2-175 limits assumed): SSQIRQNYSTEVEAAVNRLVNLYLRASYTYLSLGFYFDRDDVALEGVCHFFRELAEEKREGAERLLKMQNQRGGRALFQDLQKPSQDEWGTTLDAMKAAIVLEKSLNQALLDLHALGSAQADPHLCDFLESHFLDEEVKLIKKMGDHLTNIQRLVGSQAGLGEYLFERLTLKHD
#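 10 uM apoferritin + 50% sat. 1-AMA, PBS; cpd 10 min RT; Ex380/Em535 endpoint; normalized to free probe vs complex; 4-param Hill fit; propofol titration as pos. ctrl.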
# 12-LOX inh: inhibitors of human 12S-lipoxygenase ALOX12; Potency, µM (highest dose often 108 µM), inactives show top-dose activity change, negative = inhibition, hits mostly inhibitors; 580,000 compounds, 1.1% hits; purified 12hLO, xylenol orange hydroperoxide absorbance; also: % is scaled to controls: 0 for no effect and ±100 for the full control effect
#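 Hydroperoxide product was detected by ferrous iron/xylenol orange as the 573 to 405 nm absorbance ratio. Arachidonic acid at 40 uM (final) was turned over for 30 min at room temperature by 150 nM human 12hLO, pH 7.0 Hepes buffer, after 15 min compound preincubation.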
# Glioma ERSR ind: inducers of ER stress response in human glioma cells; U87-MG GRP78 promoter luciferase reporter, 16 h; 420,000 compounds, 0.02% hits; AID 602332; Potency, µM, for the others: at the top dose activation, hits mostly activators; also: series mostly up to about 76 µM; % of control where 0% means no effect; nearly all actives have a fitted effect of over 35% in size
#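 ERSR induction read as luciferase luminescence (Bright-Glo, 10 min at room temperature) in stably transfected human U87-MG glioma cells exposed to compounds for 16 h, using GRP78 as sensor.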
# TrxR1 substrate: rat thioredoxin reductase 1 substrate activity; purified TrxR1 substrate turnover, NADPH consumption readout; O89049; Potency, µM (doses to about 114 µM), inactives show top-dose activity change, negative = substrate turnover; 390,000 compounds, 0.01% hits; AID 588456; also: % is scaled to controls: 0 for no effect and ±100 for the full control effect; nearly all actives have a fitted effect of over 50% in size
#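 Rat TrxR1, dispensed at 90 nM, was prereduced with 400 uM NADPH (final) for 5 min at ~22 deg C, then incubated with compound 15 min before 400 uM selenite. A first-read NADPH fluorescence drop versus no-compound background flagged substrates.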
# The depositor's hits bear a star; ? = inconclusive; . = no result given; ! = not active in a repeat; [ ] = another dose, or the depositor's remark. Sampled rows, rich in hits. Any-hit rate of the full collection: about 1.7%. Calls follow the shape of the dose curve; as a rule, active = well fitted curve in the direction sought with a large enough effect; inconclusive = small, poorly fitted or top-dose-only effect, or another doubt; inactive = no such curve, though single readings can be large; an effect the other way counts as inactive or inconclusive. Potency is read from the fitted curve at half-maximal effect.
SMILES,mIDH1 inhibitor,rTrxR1 inhibitor,Apoferritin bind,12-LOX inh,Glioma ERSR ind,TrxR1 substrate
COc1ccccc1-n1c(SCC(=O)Nc2ccc(C)cc2)nc(O)cc1=O,-2%,39%,5%,0.32µM*!,-2%,19%
O=C(/C=C/c1ccco1)N1CCN(c2ncccn2)CC1,1%,40µM*,0%,-24%,-1%,-9%
CNc1nc(Nc2ccc(C)c(Cl)c2)c2cnn(C)c2n1,29µM*,-11%,-9%,?,-1%,-7%
Cc1ccc2oc(-c3ccc(C)c(NC(=O)/C=C/c4ccco4)c3)nc2c1,15%,32µM*,3%,?,3%,3%
CC1Cc2ccccc2N1C(=O)CSc1ccccc1 (centres undefined),6%,17%,6.3µM*,1%,5%,1%
COc1cccc(C(=O)COC(=O)CCC(=O)c2ccccc2)c1,-3%,22%,?,3%,-2%,1%
CCOC(=O)C1(CCCc2ccccc2)CCN(C(=O)[C@@H]2C[C@@H](C)NC(=S)N2)CC1,-6%,6%[57.1 µM],-11%,45µM*,-10%,7%[57.1 µM]
C=C(C)C(=O)N1CC2(CC(c3cccc(NC(=O)/C=C\C=C/C)c3)=NO2)C[C@H]1C(N)=O (some centres undefined),-8%,20µM*,2%,-8%,-3%,2%
COc1ccc2nc(Cl)c(C3CC(c4ccco4)=NN3C(=O)CCC(=O)O)cc2c1 (centres undefined),1%,-6%[57.1 µM],5%,-5%,-3%,7%[57.1 µM]
CN1C[C@H](C(=O)Nc2cccc(F)c2)C[C@H]1c1cccc(C(F)(F)F)c1,.,.,.,20µM*,.,.
CC(=O)c1c(NC(=O)c2ccccc2)[nH]c(-c2ccccc2)nc1=S,-5%,?,-8%,40µM*,-2%,-8%
Oc1ccc(NCc2ccccc2OCc2ccccc2)cc1,17%,?,?,11µM*!,?,0%
O=C(c1ccccc1OCc1ccccc1)N1CCNCC(O)C1 (centres undefined),.,.,.,22%,.,.
FC(F)(F)c1cccc(C2=NOC3(CCCN(Cc4ccccc4)C3)C2)c1 (centres undefined),.,.,.,8%,.,.
O=C(COc1ccccc1)Nc1cccc2ncccc12,.,.,.,7%,.,.
CCOC(=O)c1c(C)n(C(=O)c2ccco2)c(=O)n1C(=O)c1ccco1,-1%,40µM*,-7%,-24%,0%,-4%
Clc1cccc(-c2noc(-c3ccc[nH]3)n2)c1,.,.,.,45µM*,.,.
Cc1cc2c(=Cc3ccc(N(C)C)cc3)c3ccccc3n2[n+]1C,3%,-36%,.,-57%,-5%,-20%
CNc1nc(Nc2ccc(C)c(C)c2)c2cnn(C)c2n1,.,.,.,6%,.,.
Cc1cc(C)c2cc(CN(Cc3nnnn3C3CCCCC3)CC3CCCO3)c(=O)[nH]c2c1 (centres undefined),4%,-29%,-5%,11µM*,-2%,-11%
C=CCOC(=O)C1=C(C)N=C2SC=C(CC(=O)NC3CC3)N2C1c1cc(OC)cc(OC)c1 (centres undefined),.,.,.,24%,.,.
CCn1c(C)nc2cc(C(=O)NNS(=O)(=O)c3ccccc3F)ccc21,6%,?,-9%,4.5µM*,-12%,145%
COc1cccc(N2C(=O)NC(=NC3CCCC3)C23CCCN(CC2CCCCC2)C3)c1 (centres undefined),.,.,.,79µM*,.,.
O=C(COC(=O)c1ccccn1)NC12CC3CC(CC(C3)C1)C2,11%,-3%,7.9µM*,-14%,-4%,4%[57.1 µM]
C=C(C)Cn1c(=O)c2c(ncn2Cc2ccco2)n(Cc2ccccc2)c1=O,.,.,.,9%,.,.
SMILES,mIDH1 inhibitor,rTrxR1 inhibitor,Apoferritin bind,12-LOX inh,Glioma ERSR ind,TrxR1 substrate
Cc1ccc(C(=O)N/C(=C\c2ccc(-c3ccccc3[N+](=O)[O-])o2)C(=O)NCCCN2CCOCC2)cc1,0%,40µM*,-18%,-28%,-8%,-7%
CCCCOc1ccc2c(=O)c(-c3cc(C(=O)OC)oc3C)c(C)oc2c1,.,.,.,45µM*,.,.
c1ccc(-c2c3c(nc4ccccc24)CCSC3)cc1,.,.,.,9%,.,.
COc1ccc2c(C)c(CC(=O)NCCc3ccc(S(N)(=O)=O)cc3)c(=O)oc2c1,.,.,.,-5%,.,.
Cc1ccc2cc(/C=C(\C#N)C(N)=O)c(N3CCCCC3)nc2c1,-9%,-10%,2%,-19%,0%,-8%
Cn1nccc1C(=O)N1CCC(Cc2nc(C3CCOCC3)no2)CC1,.,.,.,31%,.,.
Nc1nn(Cc2ccc(Br)cc2)cc1Br,.,.,.,4%,.,.
O=C(O)c1ccc(CN2C(=O)c3cccc4c([N+](=O)[O-])ccc(c34)C2=O)cc1,3%,?,-5%,.,-10%,-5%
CCCCN(CC)C(=O)CSc1nc2ccccc2c(=O)n1Cc1ccco1,16%,5%[57.1 µM],-2%,-3%,-2%,1%[57.1 µM]
COCCCn1c(C23CC4CC(CC(C4)C2)C3)n[nH]c1=S,4%,-15%,-8%,?,2%,-3%
c1ccc2c(CCC3CCNCC3)c[nH]c2c1,.,.,.,.,-3%,.
CCc1nnc(NS(=O)(=O)c2ccc(NC(=S)NC(=O)c3ccc(Br)cc3)cc2)s1,?,50µM*,-10%,5.6µM*,4%,-19%
NC(=O)[C@H]1C[C@@H](O)[C@H](O)[C@H]2[C@@H]1SC(=Nc1ccc(Cl)cc1)N2CC1CCCCC1,.,.,.,28µM*,.,.
CCNC(=O)N1CCCC1c1noc(CCC(=O)NCCC(C)C)n1 (centres undefined),.,.,.,40µM*,.,.
C=CCC(Nc1ccccc1)C12C=CC(O1)C(C(=O)OC)=C2C(=O)OC (centres undefined),9%,7.9µM*,-11%,48%,-18%,-2%
Cc1cccc(CN2CCNc3cnc(Oc4ccccc4)cc3C2)c1,.,.,.,15%[176 µM],.,.
Cc1ccc(S(=O)(=O)NC(=O)C2(C)CCN2C(=O)Cc2ccc(Cl)cc2Cl)nc1 (centres undefined),.,.,.,-5%,-3%,.
CCOCCCNC(=O)c1ccccc1-c1ncc(-c2ccccc2F)o1,.,.,.,3%,.,.
COCCN1CCCCCC(O)c2cc(C(=O)NCc3nc4ccccc4n3C)ccc21 (centres undefined),.,.,.,83%,.,.
COc1cccc(Nc2nc(-c3ccccc3)no2)c1,.,.,.,40µM*,.,.
Cc1ccc(-c2nc(S(=O)(=O)c3ccc(C)cc3)c(N(C)C)o2)cc1,3%,25µM*,-4%,?,-4%,7%
COc1cc(C=O)c(Br)cc1OCC(=O)NCCc1ccccc1,2%,10%,-23%,-12%,-3%,1%
Cc1ccc(S(=O)(=O)N2CCCCC2)cc1NC(=O)Cn1cnnn1,-5%,-8%,3%,-20%,-5%,-7%
O=C(Nc1ccc2nc(-c3ccco3)[nH]c2c1)c1ccco1,5%,?,0%,0%,6%,-7%
COC(=O)c1ccc(COc2ccc(C#N)cc2OC)cc1,.,.,.,29%,.,.
COc1ccc(C(=O)C(C)OC(=O)c2cc(C)nc3ccccc23)cc1 (centres undefined),.,.,.,-15%,.,.
